# Out of some 69,000 compounds screened, about 1,000 (1.4%) showed an effect of 50% or more. This is one part of a sample in which strong results are shown more often than they occur.
# Test system: Leishmania donovani
# Experiment: Leishmania intramacrophage assay
# Format: functional, organism-based
# Design: scale not given: in the data most compounds retested in dose-response had high values
smiles,measurement,setting,value
Cc1nn(C)c(C)c1CN(C)c1nc(C2CCCC2)nc2c1cnn2C,Percent Effect,"30.3 µM, […]",17.71%
CN1CCC(c2n[nH]c3ncccc23)C1.O=CO (stereo not drawn),Percent Effect,"30.3 µM, […]",16.17%
CCc1cnc(CN(C(C)=O)C2CCN(CC(=O)N3CCCC3)C2)o1 (stereo not drawn),Percent Effect,30 µM,28.38%
Cc1cc(NCCS(C)(=O)=O)nc2ccccc12,Percent Effect,"30.3 µM, […]",25.68%
Cc1cc(NCCCNS(C)(=O)=O)nc2ccccc12,Percent Effect,"30.3 µM, […]",-8.515%
Cc1cc(NCCN)nc2ccccc12.O=[N+]([O-])O,Percent Effect,"30.3 µM, […]",54.09%
CC(C)c1nc(CN(C)C(=O)c2cn3ccsc3n2)cs1,Percent Effect,"30.3 µM, […]",-3.628%
CC(=O)Nc1nc(CS(=O)(=O)CCCc2ccccc2)cs1,Percent Effect,"30.3 µM, […]",22.96%
CC(C)(C)CCS(=O)(=O)NCCc1csc(N2CCCC2)n1,Percent Effect,"30.3 µM, […]",30.66%
CCC(C)CS(=O)(=O)NCCc1csc(N2CCCC2)n1 (stereo not drawn),Percent Effect,"30.3 µM, […]",43.99%
CCCC(C)CS(=O)(=O)NCCc1csc(N2CCCC2)n1 (stereo not drawn),Percent Effect,"30.3 µM, […]",65.07%
O=C(NCC(=O)N1CCCCC1)c1ccoc1,Percent Effect,"30 µM, 30.03 µM",-16.27%
COCCNc1nc(C2CCCC2)nc2c1CCNCC2,Percent Effect,"30 µM, 30.03 µM",63.78%
CSCCC1c2nc[nH]c2CCN1Cc1cc(Cl)ccc1O (stereo not drawn),Percent Effect,"30 µM, 30.03 µM",8.861%
COc1cccc(Nc2nc(C3CCCNC3)c3sc(C)c(C)n23)c1.Cl (stereo not drawn),Percent Effect,"30.3 µM, […]",20.11%
Cc1ccccc1OCC1CCCN(c2cc(N)nc(N)n2)C1 (stereo not drawn),Percent Effect,"30.3 µM, […]",98.85%
CN(C)CC1(O)CCCN(c2nc(-c3ccccc3)no2)CC1 (stereo not drawn),Percent Effect,"30.3 µM, […]",31.64%
CN(Cc1cccc(OC(F)(F)F)c1)Cc1cnn(C)c1,Percent Effect,"30.3 µM, […]",10.05%
Cc1cc(Nc2ccccn2)nc(C2CCCN(CCO)C2)n1.O=CO (stereo not drawn),Percent Effect,"30.3 µM, […]",32.66%
CCO[C@H]1CO[C@@]2(CCN(Cc3ccc4c(c3)OCO4)C2)C1.O=C(O)C(F)(F)F,Percent Effect,"30.3 µM, […]",9.141%
CCc1nncn1CCNC(=O)Nc1ccc(OC)c(C)c1,Percent Effect,"30.3 µM, […]",5.132%
COc1cccc(CN(C)C(=O)c2ccc(NC(C)=O)s2)c1OC,Percent Effect,"30.3 µM, […]",52.82%
COCC1c2c(cnn2C)CCN1C(=O)c1cccn1C.O=C(O)C(F)(F)F (stereo not drawn),Percent Effect,"30.3 µM, […]",51.46%
CCOCC1CN(C(=O)Cc2cccs2)Cc2ccnn2C1 (stereo not drawn),Percent Effect,"30.3 µM, […]",34.28%
COCCCNC(=O)Cc1nc(-c2ccncc2)n[nH]1,Percent Effect,"30.3 µM, […]",-25.69%
CCC(Nc1nc(C)nc2onc(C)c12)c1cccs1 (stereo not drawn),Percent Effect,"30.3 µM, […]",50.11%
CC(C)CCNC(=O)c1c(-n2cnnn2)sc2c1CCCC2,Percent Effect,"30.3 µM, […]",-26.12%
Cc1nn(C)c(C)c1-c1c(-c2ccccc2)ncn1[C@H](CO)C(=O)O,Percent Effect,"30.3 µM, […]",46.15%
CCc1cnc2c(c1Nc1cccc(OC)c1)c(=O)n(C)c(=O)n2C,Percent Effect,"30.3 µM, […]",19.41%
COCCN1CCC(Nc2ccc(C#N)cc2F)CC1,Percent Effect,"30.3 µM, […]",26.49%
Cc1ccc(Br)cc1NC(=O)NC1CCC2(C1)OCCO2 (stereo not drawn),Percent Effect,"30.3 µM, […]",23.67%
CNC(=O)C1Cc2ccccc2CN1CCC#N (stereo not drawn),Percent Effect,"30.3 µM, […]",1.919%
CN(C)C[C@@H]1CN(Cc2ccccc2C#N)C[C@@H]1CO,Percent Effect,"30.3 µM, […]",-11.66%
COc1ncccc1C(=O)N1CCC(c2nc3c(C)cccc3[nH]2)CC1,Percent Effect,"30.3 µM, […]",-25.37%
CCOCC1CN(C(=O)c2cscn2)Cc2cn(C)nc21.O=C(O)C(F)(F)F (stereo not drawn),Percent Effect,"30.3 µM, […]",-0.7565%
CC(=O)c1ccc(N2CCCC(CO)(Cc3ccccc3C)C2)nc1 (stereo not drawn),Percent Effect,"30.3 µM, […]",44.66%
CN(C)CC1(O)CCCN(c2noc(-c3ccccc3)n2)CC1 (stereo not drawn),Percent Effect,"30.3 µM, […]",2.473%
CCc1nn(C)c(Cl)c1CN1C[C@@H](NC(=O)N(C)C)[C@H](C(C)C)C1,Percent Effect,"30.3 µM, […]",11.23%
Cc1ccccc1C(CNc1ncnc2c1CCNCC2)N(C)C (stereo not drawn),Percent Effect,"30.3 µM, […]",-7.029%
CC(Nc1ncnc2c1CCNC2)c1ccc(C(C)(C)C)cc1 (stereo not drawn),Percent Effect,"30.3 µM, […]",88.55%
CCc1nc(NC2CC(=O)N(CC3CCCCC3)C2)ncc1C (stereo not drawn),Percent Effect,"30.3 µM, […]",15.64%
Cc1cc(N2CCC(O)CC2)nc(C)n1,Percent Effect,"30.3 µM, […]",1.581%
CC(=O)N1CCC(c2ccnc(Nc3cc(C(F)(F)F)ccn3)n2)C1 (stereo not drawn),Percent Effect,"30.3 µM, […]",43.14%
CCn1cc(-c2cc(-c3ccn(C)c3)nc(N)c2C#N)cc1C#N,Percent Effect,"30.3 µM, […]",62.07%
Cc1cc(N2CCC(N(C)C(=O)c3ccc(C#N)cc3)CC2)nc(C)n1,Percent Effect,"30.3 µM, […]",14.71%
c1cc2nc(C3CCNCC3)nn2cc1NC1CCC1,Percent Effect,"30.3 µM, […]",33.34%
Cn1cnc2c(-c3cccnc3)nc(C3CCN(S(C)(=O)=O)CC3)cc21,Percent Effect,"30.3 µM, […]",18.38%
Cc1ccc(-c2cc(C(F)(F)F)nc(N3CCOCC3)n2)s1,Percent Effect,"30.3 µM, […]",2.404%
Cc1cc(C(=O)N2CCCC2c2nnc3n2CCCCC3)on1 (stereo not drawn),Percent Effect,"30.3 µM, […]",34.8%
COCCC1(CNC(=O)NCC2CN(C)CCN2C)CCC1 (stereo not drawn),Percent Effect,"30.3 µM, […]",8.791%
Cc1cc(N2CCC(N(C)C(=O)Nc3ccccc3)CC2)nc(C)n1,Percent Effect,"30 µM, 30.03 µM",11.78%
CCN(C(=O)c1ccc(-n2ncc(C#N)c2N)cc1)C1CCCC1,Percent Effect,"30 µM, 30.03 µM",36.15%
Cc1ccc(-n2cnc(Cl)c2CO)cc1,Percent Effect,"30.3 µM, […]",12.87%

# Source: ChEMBL document CHEMBL3988442, “University of Dundee, Small-Polar-MMV Screening Library” (2021)
